Assay [1] concerns Vero E6 infected with SARS-CoV-2. Description: morphology score (similarity to uninfected cells); higher = more like uninfected cells. Conditions: 24 h.
Assay [2] shares this test system. Description: SARS-CoV-2 infection rate relative to infected DMSO; higher = more infection, active = 60 or less. Conditions: 24 h.

Molecules are shown by their SMILES.

In assay [1], `CCN(CC)CC(=O)Nc1c(C)cccc1C` [lidocaine] (10 µM) came in with a morphology score of 0.0603. The SARS-CoV-2 infection rate in assay [2] is 100% (inactive).
In turn, `C#C[C@]1(O)CC[C@H]2[C@@H]3CCC4=CC(=O)CC[C@@H]4[C@H]3C(=C)C[C@@]21CC` [etonogestrel] (10 µM) returned a morphology score in assay [1] of 0.249. Moreover, the SARS-CoV-2 infection rate in assay [2] was 90.5% (inactive).
Taken in the same sequence, the figures for `Cc1ccc(-c2ncc(Cl)cc2-c2ccc(S(C)(=O)=O)cc2)cn1` [etoricoxib] (10 µM) were -0.139 and 114% (inactive).
In the same order, the values of `C=CC1=C(C(=O)O)N2C(=O)[C@@H](NC(=O)/C(=N\O)c3csc(N)n3)[C@H]2SC1` [cefdinir] (10 µM) are -0.118 and 107% (inactive).
In the same order, the values of `C/C(=C\C(=O)Nc1ccccc1C(=O)O)c1ccc2ccccc2c1` (10 µM) are 0.23 and 103% (inactive).
In assay [1], `Cc1cccc(NC(=O)N[C@@H]2N=C(c3ccccc3)c3ccccc3N(C)C2=O)c1` (10 µM) displayed a morphology score of 0.0212. For the same compound, in assay [2], the SARS-CoV-2 infection rate was 106% (inactive).
In assay [1], `COc1ccc(CNCc2cccc3ccccc23)cc1` (10 µM) displayed a morphology score of 0.0641. Also, in assay [2], the SARS-CoV-2 infection rate is 105% (inactive).
In the same order, the values of `CC(C)(C)[C@]1(O)CC2OC(=O)CC23C(=O)OC2OC(=O)[C@H](O)C231` (stereo not given in full) [bilobalide] (10 µM) are 0.0342 and 110% (inactive).
Taken in the same sequence, the figures for `OC[C@@H](O)[C@@H](O)CO` [erythritol] (10 µM) were 0.135 and 87.5% (inactive).
`CC(COc1ccccc1)N(CCCl)Cc1ccccc1` (stereo not given) [phenoxybenzamine] (10 µM) showed a morphology score in assay [1] of 0.146. Also, the SARS-CoV-2 infection rate in assay [2] was 106% (inactive).
Taken in the same sequence, the figures for `CS(=O)(=O)Nc1c(O)ccc2c1CCC[C@H]2C1=NCCN1` (10 µM) were 0.0346 and 110% (inactive).
In the same order, the values of `C1=Cc2cccc(OCC3CNCCO3)c2C1` (stereo not given) [indeloxazine] (10 µM) are -0.319 and 106% (inactive).
`CN1C[C@@H](NS(=O)(=O)N(C)C)C[C@@H]2c3cccc4c3c(cn4C)C[C@H]21` [mesulergine] (10 µM) registered a morphology score in assay [1] of 0.205. Moreover, the SARS-CoV-2 infection rate in assay [2] is 93.5% (inactive).
Taken in the same sequence, the figures for `CC1=C(/C=C/C(C)=C/C=C/C(C)=C/C=C/C=C(C)/C=C/C=C(C)/C=C/C2=C(C)CCCC2(C)C)C(C)(C)CCC1` [beta-carotene] (10 µM) were 0.0662 and 112% (inactive).
In the same order, the values of `NCc1c[nH]c(=S)n1[C@H]1CCc2c(F)cc(F)cc2C1` [nepicastat] (10 µM) are -0.046 and 104% (inactive).
In the same order, the values of `Cc1c(NC(=O)c2cccnc2)c(=O)n(-c2ccccc2)n1C` [nifenazone] (10 µM) are 0.0329 and 102% (inactive).
`Cc1ccc2c(c1)[C@]13CCCC[C@@H]1[C@H](C2)N(C)CC3` [dimemorfan] (10 µM) showed a morphology score in assay [1] of 0.368. Besides, the SARS-CoV-2 infection rate in assay [2] is 92.5% (inactive).
Regarding `COc1c(N2CCNC(C)C2)c(F)cc2c(=O)c(C(=O)O)cn(C3CC3)c12` (stereo not given) [gatifloxacin] (10 µM), the morphology score in assay [1] came to 0.0682. Further, the SARS-CoV-2 infection rate in assay [2] was 104% (inactive).
Taken in the same sequence, the figures for `N#Cc1c[nH]c2c(C(=O)N3CCN(CCc4ccc(F)cc4)CC3)cccc12` [pruvanserin] (10 µM) were 0.117 and 98.5% (inactive).
In the same order, the values of `COc1ccc(CC2NCCc3cc(OC)c(OC)cc32)cc1OC` (stereo not given) [tetrahydropapaverine] (10 µM) are -0.026 and 108% (inactive).
Taken in the same sequence, the figures for `CCCCC1(COC(=O)CCC(=O)O)C(=O)N(c2ccccc2)N(c2ccccc2)C1=O` [suxibuzone] (10 µM) were 0.183 and 94.5% (inactive).
In assay [1], `CN(C)CCC(c1ccccc1)c1ccccn1` (stereo not given) [pheniramine] (10 µM) returned a morphology score of -0.131. In addition, the SARS-CoV-2 infection rate in assay [2] was 110% (inactive).
Taken in the same sequence, the figures for `COc1cc(N2CCC(N3CCN(C)CC3)CC2)ccc1Nc1ncc(Cl)c(Nc2ccccc2P(C)(C)=O)n1` [brigatinib] (0.833333 µM) were -0.178 and 105% (inactive).
For the compound `Cc1ccc(CCCO)c(NCc2ccc3nc(NCCCN4CCOCC4)n(Cc4nc(C)ccc4O)c3c2)c1` (10 µM), the morphology score in assay [1] turned out to be 0.227. Besides, in assay [2], the SARS-CoV-2 infection rate is 96.5% (inactive).
Regarding `NC(=O)CN1CC[C@@H](NC(=O)[C@@H]2CCCN2)C1=O` (10 µM), the morphology score in assay [1] worked out at 0.096. For the same compound, the SARS-CoV-2 infection rate in assay [2] was 110% (inactive).
As to `COc1cc(C=O)ccc1O` [vanillin] (10 µM), the morphology score in assay [1] turned out to be 0.0882. Further, the SARS-CoV-2 infection rate in assay [2] was 104% (inactive).
Turning to `CN1Cc2c(C(=O)OC(C)(C)C)ncn2-c2ccsc2C1=O` (10 µM), the morphology score in assay [1] was -0.00637. For the same compound, the SARS-CoV-2 infection rate in assay [2] was 102% (inactive).
In turn, `NCCc1cc[nH]n1` [betazole] (10 µM) came in with a morphology score in assay [1] of -0.0835. Also, the SARS-CoV-2 infection rate in assay [2] is 105% (inactive).
Taken in the same sequence, the figures for `CC(C)(C)NCC(O)c1cc(Cl)c(N)c(C(F)(F)F)c1` (stereo not given) [mabuterol] (10 µM) were -0.0501 and 107% (inactive).
In the same order, the values of `O=C(C(c1ccccc1)c1ccccc1)N1CCN(CC(O)COc2cccc3ncccc23)CC1` (stereo not given) [dofequidar] (10 µM) are 0.14 and 89.5% (inactive).

These data come from the supplement of paper PMC13380429.
